Screening results from PubChem.
Six1-Eya2 inh – blocks human Six1 binding to Eya2. Q15475+O00167. actives 0.56% (n = 360,000). activity change, % (no concentration beside the values). AlphaScreen GST-Six1/His-Eya2 binding, biochemical; stronger effect = lower value. AID 651725; in the data active = activity change below about -65%; inconclusive = mostly about -30% to -63%
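AlphaScreen with GST-Six1 and His-Eya2 (5X mix: 250 nM and 500 nM), glutathione donor and nickel acceptor beads; buffer 50 mM Tris pH 8.0, 300 mM NaCl, 1 mM TCEP; 1 h at 37 C in the dark.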
L3MBTL1 inh-1 – blocks human L3MBTL1 | actives 0.66% (n = 230,000) | Potency, µM (titrated, usually from 57.1 µM), actives largely listed as inhibitors | AlphaScreen L3MBTL1–H3K9me1 peptide binding; also: nearly all actives have a fitted effect of over 60% in size
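Displacement of a biotinylated histone H3(1-15) peptide monomethylated at Lys9 (75 nM) from L3MBTL1 (50 nM) was measured by AlphaScreen after a 30 min room-temperature compound incubation; cefsulodin titration served as intraplate control.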
USP2a inh – inhibitors of human ubiquitin-specific protease USP2a; O75604; USP2 core, Ub-CHOP2 coupled fluorogenic reporter, 485/531; Potency, µM (series often up to 38.3 µM), usual class: inhibitors; actives 0.01% (n = 330,000)
Target sequence (O75604 whole entry, looked up): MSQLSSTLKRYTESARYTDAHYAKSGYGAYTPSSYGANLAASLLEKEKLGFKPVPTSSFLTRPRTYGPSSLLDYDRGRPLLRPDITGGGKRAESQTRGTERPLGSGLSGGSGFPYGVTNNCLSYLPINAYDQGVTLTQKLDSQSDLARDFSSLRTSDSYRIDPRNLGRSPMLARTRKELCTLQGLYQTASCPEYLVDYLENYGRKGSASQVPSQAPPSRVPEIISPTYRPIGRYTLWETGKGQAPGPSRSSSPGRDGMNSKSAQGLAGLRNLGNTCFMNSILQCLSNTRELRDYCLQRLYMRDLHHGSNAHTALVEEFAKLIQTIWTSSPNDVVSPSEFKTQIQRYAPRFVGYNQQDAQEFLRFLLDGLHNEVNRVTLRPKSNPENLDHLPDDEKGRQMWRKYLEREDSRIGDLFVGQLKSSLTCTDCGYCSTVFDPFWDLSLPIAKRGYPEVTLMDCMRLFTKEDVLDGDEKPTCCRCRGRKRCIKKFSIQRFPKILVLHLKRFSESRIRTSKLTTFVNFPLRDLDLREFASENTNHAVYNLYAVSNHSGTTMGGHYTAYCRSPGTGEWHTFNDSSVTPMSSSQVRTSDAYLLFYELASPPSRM
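USP2 core (10nM final) preincubated 30min RT with compound in 20mM Tris-HCl pH 8.0, 2mM CaCl2, 2mM beta-mercaptoethanol, 0.05% CHAPS; 25nM Ub-CHOP2 plus 25nM reporter substrate added, fluorescence (Ex485/Em531) read after 60min.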
CtBP-E1A inh – blocks the CtBP interaction with E1A; activity change, % (concentration not given with the values); actives 0.49% (n = 340,000); AlphaScreen GST-E1A/His-CtBP binding, 1536-well; stronger effect = lower value; in the data active = activity change below about -65%; inconclusive = mostly about -30% to -63%
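Homogeneous bead-based format: GST-tagged E1A captured on glutathione donor beads, His-tagged CtBP on nickel acceptor beads; compounds precede bead addition by 2 h at 37 °C.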
Eya2 phos inh – inhibitors of human Eya2 phosphatase activity; recombinant Eya2, OMFP fluorescence dephosphorylation (OMFP is methylfluorescein phosphate); actives 0.006% (n = 330,000); O00167; AID 488837; Potency, µM (top dose mostly 76.9 µM), usual class: inhibitors
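Eya2 (0.2 uM) preincubated 10 min at ambient with compound, then OMFP substrate added at 50 uM; 10 min reaction in 50 mM HEPES pH 7.5, 50 mM NaCl, 5 uM MgCl2, 0.05% BSA, 1 mM DTT. Fluorescence read at Ex 485/Em 525 nm.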
uPA surface inh – cell surface uPA generation inhibition; cell surface uPA generation assay, qHTS; AID 540303; Potency, µM (doses to about 38.3 µM), usual class: inhibitors; actives 0.31% (n = 330,000); active = well fitted inhibition curve with a large enough effect; inconclusive = small, poorly fitted or top-dose-only effect; inactive = no such curve, though single readings can be large or run the other way; tested in mouse RAW 264.7 cells; also: nearly all actives have a fitted effect of over 55% in size
L3MBTL1 inh-2 – validation of human L3MBTL1 methyl-lysine binding inhibitors | actives 91% (n = 500) | shares compounds with L3MBTL1 inh-1 | L3MBTL1 methyl-lysine binding inhibition, biochemical qHTS | AID 540279 | Potency, µM, hits mostly inhibitors; also: nearly all actives have a fitted effect of over 70% in size
AlphaScreen ctr2 – AlphaScreen signal inhibition, L3MBTL1 hit counter-screen. shares compounds with L3MBTL1 inh-1. AlphaScreen counterscreen, signal inhibition. Potency, µM (doses to about 57.1 µM), usual class: inhibitors. 500 tested, under 10 active. AID 602224
Large screens that a line does not name were inactive (follow-up assays come after a bar, where shown). Shown are actives, neighbours in structure and some others; about 1.2% of the full set was active somewhere. Unless noted, calls follow the shape of the dose curve; as a rule, active = well fitted curve in the direction sought with a large enough effect; inconclusive = small, poorly fitted or top-dose-only effect, or another doubt; inactive = no such curve, though single readings can be large; an effect the other way counts as inactive or inconclusive.

Oc1ccc(/C=N/N(c2ccccc2)c2ccccc2)cc1O	none (no result: L3MBTL1 inh-1)
O=[N+]([O-])c1cc(F)c2cccnc2c1O	Six1-Eya2 inh -88, L3MBTL1 inh-1 13µM (no result: CtBP-E1A inh) | L3MBTL1 inh-2 6 | AlphaScreen ctr2 inactive
Cc1ccc(-c2csc3ncn(CC#N)c(=O)c23)cc1C	L3MBTL1 inh-1 22µM | L3MBTL1 inh-2 21 | AlphaScreen ctr2 inactive
O=C(CSc1nc(-c2ccccc2)nc2c1Cc1ccccc1O2)Nc1ccc(C(=O)O)cc1	Six1-Eya2 inh -81, L3MBTL1 inh-1 10µM | L3MBTL1 inh-2 6 | AlphaScreen ctr2 inconclusive
CCN(CC)S(=O)(=O)c1ccc(N2CCOCC2)c(NC(=O)c2c3c(nc4ccccc24)CCC3)c1	L3MBTL1 inh-1 28µM | L3MBTL1 inh-2 8.4 | AlphaScreen ctr2 inactive
Cc1ccc(/C=C2\SC(=S)N(C3CCS(=O)(=O)C3)C2=O)o1 (centres undefined)	L3MBTL1 inh-1 25µM, uPA surface inh inconclusive | L3MBTL1 inh-2 21 | AlphaScreen ctr2 inactive
O=C(O)c1ccc2c3c(cccc13)C(=O)N(c1ccccc1)C2=O	L3MBTL1 inh-1 13µM | L3MBTL1 inh-2 2.7 | AlphaScreen ctr2 inactive
CCCCN(C)C(=O)c1ccc2c(c1)S(=O)(=O)c1ccccc1C2=O	none (no result: L3MBTL1 inh-1)
O=C(O)c1ccc(-c2ccc(/C=C3\NC(=O)N(Cc4ccc(Cl)cc4)C3=O)o2)cc1Cl	Six1-Eya2 inh inconclusive, L3MBTL1 inh-1 5.6µM | L3MBTL1 inh-2 0.75 | AlphaScreen ctr2 inactive
O=C(Nc1ccccc1)C1Cc2c(-c3ccco3)ccnc2O1 (centres undefined)	none (no result: L3MBTL1 inh-1, USP2a inh, Eya2 phos inh, uPA surface inh)
C/C(=N\NC(=O)c1ccc(N2CCCC2=O)cc1)c1ccc(O)cc1O	uPA surface inh inconclusive (no result: L3MBTL1 inh-1)
O=C(Nc1nc(-c2ccccn2)cs1)C1COc2ccccc2O1 (centres undefined)	Six1-Eya2 inh -91, L3MBTL1 inh-1 11µM, CtBP-E1A inh inconclusive, uPA surface inh inconclusive | L3MBTL1 inh-2 12 | AlphaScreen ctr2 inactive
NC(=O)c1ccccc1NC(=O)c1ccc2c(c1)OCO2	uPA surface inh inconclusive (no result: CtBP-E1A inh)
CCn1c(O)c(N=NC(=O)C(O)c2ccccc2)c2ccccc21 (centres undefined)	none
CC(C)[C@H](NC(=O)c1ccccc1Cl)C(=O)Nc1nc(-c2ccccn2)cs1	Six1-Eya2 inh -80, L3MBTL1 inh-1 35µM, CtBP-E1A inh -83 | L3MBTL1 inh-2 24 | AlphaScreen ctr2 inactive
CCCSc1nnc(NC(=O)CSc2sc3c(O)cc(=O)[nH]c3c2C#N)s1	none (no result: L3MBTL1 inh-1)
O=C(O)c1cccc(N2C(=O)c3cccc4cccc(c34)C2=O)c1	none
COCCn1c(C)cc(C(=O)COC(=O)c2cc3c(s2)CCC3)c1C	L3MBTL1 inh-1 10µM | L3MBTL1 inh-2 6.7 | AlphaScreen ctr2 inconclusive
CCOC(=O)CN1C(=O)S/C(=C\c2ccc(-c3ccc(C(=O)O)c(Cl)c3)o2)C1=O	L3MBTL1 inh-1 28µM | L3MBTL1 inh-2 13 | AlphaScreen ctr2 inactive
O=C(COC(=O)c1cc2c(s1)CCC2)Nc1ccc(F)cc1	L3MBTL1 inh-1 14µM | L3MBTL1 inh-2 5.3 | AlphaScreen ctr2 inconclusive
Cc1cc2c(c(=O)o1)C(c1ccc([N+](=O)[O-])o1)C(C#N)=C(N)O2 (centres undefined)	L3MBTL1 inh-1 32µM | L3MBTL1 inh-2 inconclusive | AlphaScreen ctr2 inactive
C=C(C)CCOC(=O)C(CC(=O)O)NCc1ccco1 (centres undefined)	L3MBTL1 inh-1 28µM, Eya2 phos inh inconclusive (no result: CtBP-E1A inh) | L3MBTL1 inh-2 9.5 | AlphaScreen ctr2 inactive
C=CCOc1c(Cl)cc(CNc2ccc(C)c(Cl)c2)cc1OC	none (no result: Six1-Eya2 inh, L3MBTL1 inh-1, CtBP-E1A inh, uPA surface inh)
CC1CCN(Cc2c(O)ccc3c2O/C(=C\c2ccco2)C3=O)CC1	L3MBTL1 inh-1 10µM | L3MBTL1 inh-2 27 | AlphaScreen ctr2 inactive
